Experimental data taken from publication PMC7862700, “An all-to-all approach to the identification of sequence-specific readers for epigenetic DNA modifications on cytosine”.

What was measured:
Assay in all cases: DAPPL (digital affinity profiling via proximity ligation, sequencing); 10 mM Tris-HCl pH 7.5, 50 mM NaCl, 1 mM DTT, 4% glycerol, room temperature, 30 min; GST-TFs on glutathione beads, 16-mer random dsDNA library, 0.1% formaldehyde crosslink after washing; high values mean tight binding
[1] = biological target: T1, FLI1 (Homo sapiens, UniProt Q01543 1-452); conditions: protein: recombinant; tags: N-terminal GST; dsDNA, one strand shown
T1 sequence: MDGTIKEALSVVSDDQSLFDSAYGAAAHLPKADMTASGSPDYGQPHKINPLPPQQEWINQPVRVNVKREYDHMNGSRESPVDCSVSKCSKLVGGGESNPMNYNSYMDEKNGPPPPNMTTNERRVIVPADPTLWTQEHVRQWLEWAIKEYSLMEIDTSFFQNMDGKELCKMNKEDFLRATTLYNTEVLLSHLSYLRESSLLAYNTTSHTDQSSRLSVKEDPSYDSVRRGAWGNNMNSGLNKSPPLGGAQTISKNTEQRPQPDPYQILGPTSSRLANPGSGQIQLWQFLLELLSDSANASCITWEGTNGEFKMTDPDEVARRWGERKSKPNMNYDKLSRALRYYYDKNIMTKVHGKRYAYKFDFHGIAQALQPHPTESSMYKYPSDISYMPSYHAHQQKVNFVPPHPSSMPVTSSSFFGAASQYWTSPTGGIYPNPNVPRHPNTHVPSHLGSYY
Summary of the method: (§1)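 Human transcription factors fused to GST were expressed in yeast, captured on glutathione beads, given DNA barcodes and pooled with a GST-only negative control. Pools were incubated with 200 nmole of a 16-mer random double-stranded DNA library in Tris/NaCl/DTT/glycerol buffer at room temperature for 30 min. They were then washed, crosslinked with 0.1% formaldehyde, proximity-ligated (BsaI/T4 ligase, 1 h, 37 °C), PCR-amplified and sequenced on an Illumina NextSeq500. Binding signal is each 6-mer's read frequency for a factor divided by its frequency for the GST control.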

[2] = biological target: T2, ELK1 (Homo sapiens, UniProt P19419 1-428); conditions: protein: recombinant; tags: N-terminal GST; dsDNA, one strand shown
T2 sequence: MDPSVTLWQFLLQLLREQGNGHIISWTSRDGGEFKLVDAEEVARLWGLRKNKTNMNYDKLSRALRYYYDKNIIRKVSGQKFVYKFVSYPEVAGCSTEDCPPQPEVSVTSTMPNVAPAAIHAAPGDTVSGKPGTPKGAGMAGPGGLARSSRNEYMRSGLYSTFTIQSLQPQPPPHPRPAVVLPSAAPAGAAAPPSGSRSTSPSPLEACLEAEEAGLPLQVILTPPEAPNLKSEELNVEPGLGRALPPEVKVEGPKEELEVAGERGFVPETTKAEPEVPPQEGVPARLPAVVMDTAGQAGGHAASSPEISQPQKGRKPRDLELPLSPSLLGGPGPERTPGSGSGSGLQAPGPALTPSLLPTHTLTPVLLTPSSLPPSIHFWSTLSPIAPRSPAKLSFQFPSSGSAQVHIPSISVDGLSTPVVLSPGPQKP
Summary of the method: as §1

[3] = biological target: T3, GABPA (Homo sapiens, UniProt Q06546 1-454); conditions: protein: recombinant; tags: N-terminal GST; dsDNA, one strand shown
T3 sequence: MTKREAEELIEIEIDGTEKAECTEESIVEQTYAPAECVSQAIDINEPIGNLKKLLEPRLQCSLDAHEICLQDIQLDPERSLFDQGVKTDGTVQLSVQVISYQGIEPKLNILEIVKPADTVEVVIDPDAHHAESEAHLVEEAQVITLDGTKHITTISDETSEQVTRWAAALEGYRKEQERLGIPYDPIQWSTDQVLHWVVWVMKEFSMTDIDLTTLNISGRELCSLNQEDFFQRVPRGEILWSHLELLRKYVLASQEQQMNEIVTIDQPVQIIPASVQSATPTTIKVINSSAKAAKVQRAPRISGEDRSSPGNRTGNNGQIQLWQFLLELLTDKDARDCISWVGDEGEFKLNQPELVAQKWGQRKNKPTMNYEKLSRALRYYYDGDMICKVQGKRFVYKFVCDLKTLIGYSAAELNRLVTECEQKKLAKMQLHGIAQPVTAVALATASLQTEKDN
Summary of the method: as §1

[4] = biological target: T4, ERG (Homo sapiens, UniProt P11308 1-479); conditions: protein: recombinant; tags: N-terminal GST; dsDNA, one strand shown
T4 sequence: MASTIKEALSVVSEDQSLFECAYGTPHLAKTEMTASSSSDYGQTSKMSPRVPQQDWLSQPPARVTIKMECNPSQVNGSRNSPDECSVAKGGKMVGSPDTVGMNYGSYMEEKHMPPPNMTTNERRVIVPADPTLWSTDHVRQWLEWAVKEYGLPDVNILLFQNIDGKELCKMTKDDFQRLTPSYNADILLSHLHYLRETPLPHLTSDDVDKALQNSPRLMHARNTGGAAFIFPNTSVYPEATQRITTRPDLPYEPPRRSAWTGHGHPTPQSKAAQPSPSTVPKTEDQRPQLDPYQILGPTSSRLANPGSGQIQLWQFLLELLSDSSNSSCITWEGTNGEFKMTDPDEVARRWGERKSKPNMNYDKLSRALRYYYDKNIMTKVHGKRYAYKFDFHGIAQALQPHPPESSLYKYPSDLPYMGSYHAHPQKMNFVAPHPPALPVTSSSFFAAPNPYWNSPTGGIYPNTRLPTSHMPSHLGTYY
Summary of the method: as §1

[5] = biological target: ELF1 (Homo sapiens, UniProt P32519 1-619); conditions: protein: recombinant; tags: N-terminal GST; dsDNA, one strand shown
Summary of the method: as §1

[6] = biological target: T5, EHF (Homo sapiens, UniProt Q9NZC4 1-300); conditions: protein: recombinant; tags: N-terminal GST; dsDNA, one strand shown
T5 sequence: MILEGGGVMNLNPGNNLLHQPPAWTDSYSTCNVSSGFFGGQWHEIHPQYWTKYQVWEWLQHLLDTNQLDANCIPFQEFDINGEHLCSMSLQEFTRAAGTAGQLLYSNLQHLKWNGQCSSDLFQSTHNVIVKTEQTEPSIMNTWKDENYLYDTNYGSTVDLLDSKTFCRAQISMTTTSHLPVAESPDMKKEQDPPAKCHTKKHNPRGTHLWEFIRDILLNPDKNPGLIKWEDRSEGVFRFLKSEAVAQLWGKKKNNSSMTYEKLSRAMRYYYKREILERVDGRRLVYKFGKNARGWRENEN
Summary of the method: as §1

[7] = biological target: SPI1 (Homo sapiens, UniProt P17947 1-270); conditions: protein: recombinant; tags: N-terminal GST; dsDNA, one strand shown
Summary of the method: as §1

[8] = biological target: SPIB (Homo sapiens, UniProt Q01892 1-262); conditions: protein: recombinant; tags: N-terminal GST; dsDNA, one strand shown
Summary of the method: as §1

[9] = biological target: T6, ELK3 (Homo sapiens, UniProt P41970 1-407); conditions: protein: recombinant; tags: N-terminal GST; dsDNA, one strand shown
T6 sequence: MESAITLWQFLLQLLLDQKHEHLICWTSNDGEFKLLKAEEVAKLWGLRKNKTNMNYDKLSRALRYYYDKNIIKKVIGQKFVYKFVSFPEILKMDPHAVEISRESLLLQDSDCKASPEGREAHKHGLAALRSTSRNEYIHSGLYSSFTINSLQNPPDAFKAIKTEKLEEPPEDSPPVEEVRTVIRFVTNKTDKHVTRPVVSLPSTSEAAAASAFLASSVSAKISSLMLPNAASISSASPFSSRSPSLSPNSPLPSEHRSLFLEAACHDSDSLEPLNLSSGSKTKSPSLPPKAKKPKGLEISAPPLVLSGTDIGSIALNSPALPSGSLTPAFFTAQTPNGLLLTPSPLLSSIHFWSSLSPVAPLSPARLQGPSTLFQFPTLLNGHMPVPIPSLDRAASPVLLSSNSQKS
Summary of the method: as §1

[10] = biological target: T7, FEV (Homo sapiens, UniProt Q99581 1-238); conditions: protein: recombinant; tags: N-terminal GST; dsDNA, one strand shown
T7 sequence: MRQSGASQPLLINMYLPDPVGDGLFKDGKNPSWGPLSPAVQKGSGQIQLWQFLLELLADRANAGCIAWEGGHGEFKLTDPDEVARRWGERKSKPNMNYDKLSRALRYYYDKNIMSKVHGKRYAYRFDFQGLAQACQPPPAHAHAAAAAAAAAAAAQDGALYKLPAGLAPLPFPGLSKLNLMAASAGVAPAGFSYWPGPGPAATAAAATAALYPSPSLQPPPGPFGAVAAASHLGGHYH
Summary of the method: as §1

[11] = biological target: ETV5 (Homo sapiens, UniProt P41161 1-510); conditions: protein: recombinant; tags: N-terminal GST; dsDNA, one strand shown
Summary of the method: as §1

[12] = biological target: HSF1 (Homo sapiens, UniProt Q00613 1-529); conditions: protein: recombinant; tags: N-terminal GST; chain copies: 3; dsDNA, one strand shown
Summary of the method: as §1

[13] = biological target: T8, SPIC (Homo sapiens, UniProt Q8N5J4 1-248); conditions: protein: recombinant; tags: N-terminal GST; dsDNA, one strand shown
T8 sequence: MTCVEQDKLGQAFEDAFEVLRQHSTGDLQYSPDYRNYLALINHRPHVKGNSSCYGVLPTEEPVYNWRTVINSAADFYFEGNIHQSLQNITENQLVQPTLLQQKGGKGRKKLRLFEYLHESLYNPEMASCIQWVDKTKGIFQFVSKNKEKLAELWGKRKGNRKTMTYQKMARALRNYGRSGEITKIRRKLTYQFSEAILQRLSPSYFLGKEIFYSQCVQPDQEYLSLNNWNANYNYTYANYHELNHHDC
Summary of the method: as §1

[14] = biological target: ELF4 (Homo sapiens, UniProt Q99607 1-663); conditions: protein: recombinant; tags: N-terminal GST; dsDNA, one strand shown
Summary of the method: as §1

[15] = biological target: T9, ELK4 (Homo sapiens, UniProt P28324-2 1-405); conditions: protein: recombinant; tags: N-terminal GST; dsDNA, one strand shown
T9 sequence: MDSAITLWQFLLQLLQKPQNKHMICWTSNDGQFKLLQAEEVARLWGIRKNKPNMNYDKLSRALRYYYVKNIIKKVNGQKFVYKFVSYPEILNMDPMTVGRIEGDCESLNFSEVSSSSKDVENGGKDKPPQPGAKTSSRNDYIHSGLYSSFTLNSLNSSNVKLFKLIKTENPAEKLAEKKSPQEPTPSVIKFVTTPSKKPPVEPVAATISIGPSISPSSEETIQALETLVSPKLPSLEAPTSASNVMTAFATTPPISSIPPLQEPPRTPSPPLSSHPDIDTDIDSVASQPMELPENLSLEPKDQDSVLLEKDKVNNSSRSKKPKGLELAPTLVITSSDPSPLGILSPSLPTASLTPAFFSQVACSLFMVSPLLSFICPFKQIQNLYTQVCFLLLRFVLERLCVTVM
Summary of the method: as §1

[16] = biological target: T10, ETV2 (Homo sapiens, UniProt O00321 1-342); conditions: protein: recombinant; tags: N-terminal GST; dsDNA, one strand shown
T10 sequence: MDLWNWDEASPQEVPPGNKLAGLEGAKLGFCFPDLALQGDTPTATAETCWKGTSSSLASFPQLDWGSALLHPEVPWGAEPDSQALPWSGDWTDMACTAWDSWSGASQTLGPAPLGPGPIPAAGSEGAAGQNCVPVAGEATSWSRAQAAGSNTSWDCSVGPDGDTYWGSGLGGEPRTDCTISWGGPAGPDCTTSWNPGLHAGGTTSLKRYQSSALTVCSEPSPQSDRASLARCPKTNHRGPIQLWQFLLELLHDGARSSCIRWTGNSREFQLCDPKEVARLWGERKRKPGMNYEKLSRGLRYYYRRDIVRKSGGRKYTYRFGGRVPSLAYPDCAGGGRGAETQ
Summary of the method: as §1

[17] = biological target: T11, ELF3 (Homo sapiens, UniProt P78545 1-371); conditions: protein: recombinant; tags: N-terminal GST; dsDNA, one strand shown
T11 sequence: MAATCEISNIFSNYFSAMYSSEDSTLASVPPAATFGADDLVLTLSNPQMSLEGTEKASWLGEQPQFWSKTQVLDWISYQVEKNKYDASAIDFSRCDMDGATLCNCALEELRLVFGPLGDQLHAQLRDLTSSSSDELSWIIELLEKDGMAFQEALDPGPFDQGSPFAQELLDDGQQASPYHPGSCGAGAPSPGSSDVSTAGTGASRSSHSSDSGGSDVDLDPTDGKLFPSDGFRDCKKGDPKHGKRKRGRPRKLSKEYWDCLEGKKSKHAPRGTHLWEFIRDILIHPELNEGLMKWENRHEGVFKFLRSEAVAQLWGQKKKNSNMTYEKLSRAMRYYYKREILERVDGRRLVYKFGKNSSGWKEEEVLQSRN
Summary of the method: as §1

[18] = biological target: CRX (Homo sapiens, UniProt O43186 1-299); conditions: protein: recombinant; tags: N-terminal GST; dsDNA, one strand shown
Summary of the method: as §1

[19] = biological target: ETV1 (Homo sapiens, UniProt P50549 1-477); conditions: protein: recombinant; tags: N-terminal GST; dsDNA, one strand shown
Summary of the method: as §1

Sequence of ETV1 (P50549 whole entry): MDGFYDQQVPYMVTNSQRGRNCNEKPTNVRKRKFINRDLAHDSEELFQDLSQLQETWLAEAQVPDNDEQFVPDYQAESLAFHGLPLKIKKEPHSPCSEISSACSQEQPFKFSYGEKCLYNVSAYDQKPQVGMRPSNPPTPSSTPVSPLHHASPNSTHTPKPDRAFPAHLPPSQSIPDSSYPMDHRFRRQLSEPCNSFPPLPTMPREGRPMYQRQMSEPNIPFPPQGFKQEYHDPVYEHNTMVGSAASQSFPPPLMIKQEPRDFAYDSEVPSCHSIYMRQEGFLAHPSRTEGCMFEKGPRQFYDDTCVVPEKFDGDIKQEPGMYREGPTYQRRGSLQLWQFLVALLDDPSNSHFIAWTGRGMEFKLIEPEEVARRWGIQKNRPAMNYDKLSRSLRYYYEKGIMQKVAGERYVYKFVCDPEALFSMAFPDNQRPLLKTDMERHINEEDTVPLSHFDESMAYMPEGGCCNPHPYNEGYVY
Sequence of SPIB (Q01892 whole entry): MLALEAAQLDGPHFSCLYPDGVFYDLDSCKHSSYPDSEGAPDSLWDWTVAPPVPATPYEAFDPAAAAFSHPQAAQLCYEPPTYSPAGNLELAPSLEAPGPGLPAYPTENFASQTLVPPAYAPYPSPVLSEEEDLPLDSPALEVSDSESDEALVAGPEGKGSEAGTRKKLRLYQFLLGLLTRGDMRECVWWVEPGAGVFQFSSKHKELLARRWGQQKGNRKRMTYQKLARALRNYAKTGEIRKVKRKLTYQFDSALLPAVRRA
Sequence of ETV5 (P41161 whole entry): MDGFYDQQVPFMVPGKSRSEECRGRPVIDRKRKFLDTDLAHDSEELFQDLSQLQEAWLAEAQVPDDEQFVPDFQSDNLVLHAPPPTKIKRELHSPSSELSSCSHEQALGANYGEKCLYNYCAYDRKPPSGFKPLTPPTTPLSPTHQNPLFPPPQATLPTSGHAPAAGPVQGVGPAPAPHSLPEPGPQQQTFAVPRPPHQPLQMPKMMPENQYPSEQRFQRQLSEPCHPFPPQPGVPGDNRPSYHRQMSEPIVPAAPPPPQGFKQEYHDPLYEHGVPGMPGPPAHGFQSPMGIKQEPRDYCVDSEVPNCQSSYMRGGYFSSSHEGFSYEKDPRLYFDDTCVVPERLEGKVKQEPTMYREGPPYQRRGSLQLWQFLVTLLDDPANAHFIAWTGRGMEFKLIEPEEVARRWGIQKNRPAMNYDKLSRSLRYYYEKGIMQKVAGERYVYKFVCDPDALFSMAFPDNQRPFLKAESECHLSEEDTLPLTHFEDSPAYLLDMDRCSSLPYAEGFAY
Sequence of CRX (O43186 whole entry): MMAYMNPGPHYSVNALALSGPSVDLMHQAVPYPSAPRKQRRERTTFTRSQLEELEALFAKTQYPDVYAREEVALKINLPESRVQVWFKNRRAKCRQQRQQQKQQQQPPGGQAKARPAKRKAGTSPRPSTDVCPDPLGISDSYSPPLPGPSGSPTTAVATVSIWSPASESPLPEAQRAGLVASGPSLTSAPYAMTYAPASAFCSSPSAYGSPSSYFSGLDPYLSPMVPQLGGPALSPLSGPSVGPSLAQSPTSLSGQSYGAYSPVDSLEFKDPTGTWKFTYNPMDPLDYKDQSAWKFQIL
Sequence of ELF1 (P32519 whole entry): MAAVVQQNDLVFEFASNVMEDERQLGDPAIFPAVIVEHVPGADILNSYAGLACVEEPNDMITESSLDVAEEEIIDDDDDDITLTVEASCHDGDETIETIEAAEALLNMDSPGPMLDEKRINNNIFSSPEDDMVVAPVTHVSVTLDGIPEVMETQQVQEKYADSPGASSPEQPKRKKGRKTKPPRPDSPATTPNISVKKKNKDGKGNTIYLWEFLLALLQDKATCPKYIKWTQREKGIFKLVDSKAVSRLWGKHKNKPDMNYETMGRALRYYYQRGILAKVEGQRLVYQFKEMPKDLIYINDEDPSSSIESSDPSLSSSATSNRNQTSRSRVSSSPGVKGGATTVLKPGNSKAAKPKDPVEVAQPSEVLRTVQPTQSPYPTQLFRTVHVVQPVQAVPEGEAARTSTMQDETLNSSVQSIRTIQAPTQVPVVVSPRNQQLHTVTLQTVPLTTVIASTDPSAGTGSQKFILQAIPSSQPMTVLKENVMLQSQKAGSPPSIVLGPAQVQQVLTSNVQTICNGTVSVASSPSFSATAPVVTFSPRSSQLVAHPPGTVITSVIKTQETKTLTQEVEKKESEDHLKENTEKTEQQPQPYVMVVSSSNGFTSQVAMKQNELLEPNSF
Sequence of ELF4 (Q99607 whole entry): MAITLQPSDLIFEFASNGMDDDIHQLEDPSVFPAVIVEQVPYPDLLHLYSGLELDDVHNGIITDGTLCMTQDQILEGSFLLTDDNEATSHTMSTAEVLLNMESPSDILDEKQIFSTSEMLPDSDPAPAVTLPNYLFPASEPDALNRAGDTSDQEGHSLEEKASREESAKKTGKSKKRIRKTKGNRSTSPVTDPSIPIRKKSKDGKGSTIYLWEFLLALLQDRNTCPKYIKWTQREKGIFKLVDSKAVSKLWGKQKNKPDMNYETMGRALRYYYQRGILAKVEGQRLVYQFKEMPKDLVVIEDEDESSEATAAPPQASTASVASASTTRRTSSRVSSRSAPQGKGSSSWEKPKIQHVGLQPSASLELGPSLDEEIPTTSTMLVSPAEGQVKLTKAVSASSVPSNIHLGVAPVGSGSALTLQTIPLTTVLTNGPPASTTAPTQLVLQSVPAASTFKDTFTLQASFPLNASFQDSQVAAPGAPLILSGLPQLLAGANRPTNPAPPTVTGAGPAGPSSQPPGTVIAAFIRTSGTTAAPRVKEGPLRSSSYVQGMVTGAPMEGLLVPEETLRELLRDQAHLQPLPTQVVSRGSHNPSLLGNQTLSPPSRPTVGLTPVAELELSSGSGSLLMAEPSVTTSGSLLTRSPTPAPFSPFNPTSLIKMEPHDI
Sequence of HSF1 (Q00613 whole entry): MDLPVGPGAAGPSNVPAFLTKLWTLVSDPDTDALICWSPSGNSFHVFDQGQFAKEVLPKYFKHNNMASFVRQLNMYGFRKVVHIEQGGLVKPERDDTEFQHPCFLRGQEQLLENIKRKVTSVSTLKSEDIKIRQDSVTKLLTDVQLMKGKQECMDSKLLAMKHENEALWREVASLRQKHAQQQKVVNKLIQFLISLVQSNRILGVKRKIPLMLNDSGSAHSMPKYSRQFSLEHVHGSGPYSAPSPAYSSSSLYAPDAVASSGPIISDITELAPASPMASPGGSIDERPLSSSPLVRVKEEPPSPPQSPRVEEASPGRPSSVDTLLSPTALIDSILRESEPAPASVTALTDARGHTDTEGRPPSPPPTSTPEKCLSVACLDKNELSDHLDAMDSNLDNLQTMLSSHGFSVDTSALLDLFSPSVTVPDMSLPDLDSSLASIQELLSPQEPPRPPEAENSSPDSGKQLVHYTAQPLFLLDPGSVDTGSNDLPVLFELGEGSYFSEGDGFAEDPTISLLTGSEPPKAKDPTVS

Sequence: TAGTAT
- binding signal [1]: 1.25 fold enrichment (6-mer frequency, TF over GST control)
- binding signal [2]: 1.34 fold enrichment (6-mer frequency, TF over GST control)
- binding signal [3]: 1.28 fold enrichment (6-mer frequency, TF over GST control)
- binding signal [4]: 1.23 fold enrichment (6-mer frequency, TF over GST control)
- binding signal [5]: 1.29 fold enrichment (6-mer frequency, TF over GST control)
- binding signal [6]: 1.38 fold enrichment (6-mer frequency, TF over GST control)
- binding signal [7]: 1.23 fold enrichment (6-mer frequency, TF over GST control)
- binding signal [8]: 1.33 fold enrichment (6-mer frequency, TF over GST control)
- binding signal [9]: 1.15 fold enrichment (6-mer frequency, TF over GST control)
- binding signal [10]: 1.28 fold enrichment (6-mer frequency, TF over GST control)
- binding signal [11]: 1.33 fold enrichment (6-mer frequency, TF over GST control)
- binding signal [12]: 1.55 fold enrichment (6-mer frequency, TF over GST control)
- binding signal [13]: 1.43 fold enrichment (6-mer frequency, TF over GST control)
- binding signal [14]: 1.3 fold enrichment (6-mer frequency, TF over GST control)
- binding signal [15]: 1.31 fold enrichment (6-mer frequency, TF over GST control)
- binding signal [16]: 1.34 fold enrichment (6-mer frequency, TF over GST control)
- binding signal [17]: 1.3 fold enrichment (6-mer frequency, TF over GST control)
- binding signal [18]: 1.68 fold enrichment (6-mer frequency, TF over GST control)
- binding signal [19]: 1.23 fold enrichment (6-mer frequency, TF over GST control)
